Records with an inconclusive call do not appear. Activity calls are given as the source filed them. Calls follow the shape of the dose curve; as a rule, active = well fitted cell-killing curve with a large enough effect in the repeat runs; inconclusive = weak or mixed curves, or effect the other way; inactive = no such curve, though single readings can be large or run the other way.
experiment: qHTS assay to identify small molecule antagonists of the vitamin D receptor (VDR) signaling pathway - cell viability counter screen (AID 743225); settings: VDR-bla HEK293T viability, CellTiter-Glo luminescence, 16 h; series mostly up to 61 µM; viability change, negative = cytotoxic: at the top concentration; also: nearly all actives have a fitted effect of over 50% in size
Text: U.S. Tox21 Program National Center for Advancing Translational Sciences [NCATS] NIH Chemical Genomics Center [NCGC] U.S. Environmental Protection Agency [EPA] National Institutes of Environmental Health Sciences [NIEHS] National Toxicology Program [NTP] U.S. Food and Drug Administration [FDA] Tox21 Assay Overview: The vitamin D receptor (VDR), a member of nuclear hormone receptor superfamily, plays a critical role in calcium homeostasis and bone metabolism. It is also involved in cell differentiation and growth, and thrombogenicity. To identify the compounds that inhibit VDR signaling, the VDR-UAS-bla HEK 293T cell line (Invitrogen, Carlsbad, CA, USA) containing a beta-lactamase reporter gene under the control of an upstream activator sequence (UAS) was used to screen the Tox21 10K compound library. The cytotoxicity of the Tox21 compound library against the VDR-bla cell line was tested in parallel by measuring the cell viability using CellTiter-Glo assay (Promega, Madison, WI) in the same wells.
Tox21 Assay Protocol Summary: VDR-bla cells were dispensed at 2,000 cells/5 uL of assay medium per well into black wall/clear-bottom 1536-well plates using a Multidrop Combi (Thermo Fisher Scientific, Waltham, MA) dispenser. After the assay plates were incubated at a 37C and 5% CO2 for 4 h, 23 nL of compounds dissolved in DMSO, positive controls or DMSO only was transferred to the assay plate by a Pintool station (Kalypsys, San Diego, CA), followed by addition of 1 uL of 1-alpha, 25-Dihydroxy Vitamin D3 (3 nM, final concentration in the wells) using a Bioraptr Flying Reagent Dispenser (FRD) workstation (Beckman Coulter, Indianapolis, IN). The plates were incubated at 37C and 5% CO2 for 16 h, and then 1 uL of LiveBLAzerTM B/G FRET substrate was added using a Bioraptr FRD. The plates were incubated at room temperature for 2 h and fluorescence intensity was measured by an Envision plate reader (PerkinElmer, Shelton, CT). For cell viability readout that measures cytotoxicity, 3 ul/well of CellTiter-Glo reagent was added into the assay plates using a Bioraptr FRD. After 30 min incubation at room temperature, the luminescence intensity in the plates was measured using a ViewLux plate reader (PerkinElmer).
% is scaled to controls: 0 for no effect and ±100 for the full control effect.

Compound	viability change, negative = cytotoxic
CC(=O)OC(C)(C)Cc1ccccc1	1.95% (inactive)
CCC1COC(=O)O1 (stereo not given)	0.325% (inactive)
C[C@H](CCC(=O)O)[C@H]1CC[C@H]2[C@@H]3[C@H](O)C[C@@H]4C[C@H](O)CC[C@]4(C)[C@H]3C[C@H](O)[C@]12C	-10.8% (inactive)
Cc1ccccc1OCC1CO1 (stereo not given)	3.45% [at 78.8 µM] (inactive)
CCC(=O)OCCC(C)CCC=C(C)C (stereo not given)	-2.84% (inactive)
C=C(C)C(=O)OC1CC(C)CC(C)(C)C1 (stereo not given)	-6.07% (inactive)
C=C(C)C(=O)OCCCCCCOC(=O)C(=C)C	-5.13% (inactive)
CC(C)(CO)[C@@H](O)C(=O)NCCCO	0.425% (inactive)
Cc1ccc2c(c1)c1c3n2CCNC3CCC1 (stereo not given)	2.12% (inactive)
Oc1ccccc1Cc1ccccc1O	-16% (inactive)
CCCCC(CC)COC(=O)c1ccccc1 (stereo not given)	-21.8% (inactive)
COc1ccc(NS(=O)(=O)c2ccc(N)cc2)nn1	-5.17% (inactive)
CCCCCCCCCCCCOC(C)=O	5.3% (inactive)
COc1cc([N+](=O)[O-])ccc1N	-10.8% (inactive)
CC(=O)Nc1ncc([N+](=O)[O-])s1	-11.3% (inactive)
O=S1(=O)CCCC1	36.4% [at 78.8 µM] (inactive)
CCCCCCCCCCC	-9.65% (inactive)
CCCO	3.33% (inactive)
CCNC(=O)NCCCOc1cccc(CN2CCCCC2)c1	26.1% (inactive)
CCN(CC)C(=O)C1CN2CCc3cc(OC)c(OC)cc3C2CC1OC(C)=O (stereo not given)	3.81% (inactive)

Compound	viability change, negative = cytotoxic
CCOC(=O)C(C)(C)C	6.12% [at 78.8 µM] (inactive)
CN(C1CCCCC1)S(=O)(=O)c1ccccc1N	-15.9% (inactive)
Cn1c(=O)c2c(ncn2CC2OCCO2)n(C)c1=O	17.4% (inactive)
C[N+](C)(C)CC(O)CCl (stereo not given)	11.2% [at 78.8 µM] (inactive)
Cc1cc(C)cc([N+](=O)[O-])c1	8.4% [at 78.8 µM] (inactive)
C=CCOC(=O)c1ccc(C(=O)OCC=C)c(C(=O)OCC=C)c1	22.2% (inactive)
CCN1CN(CC)CN(CC)C1	2.41% (inactive)
COc1ccc(/C=N/NC(=O)c2ccncc2)cc1OC	4.13% (inactive)
OCCCCCCCl	10.7% [at 78.8 µM] (inactive)
O=S(=O)(O)CCO	5.37% [at 78.8 µM] (inactive)
CC(Cl)COP(=O)(OCC(C)Cl)OCC(C)Cl (stereo not given)	11.3% (inactive)
CCC1Nc2cc(Cl)c(S(N)(=O)=O)cc2S(=O)(=O)N1 (stereo not given)	-5.1% (inactive)
Cc1ccccc1C(=O)N1CC/C(=N\OS(=O)(=O)O)c2ccc(Cl)cc21	2.12% (inactive)
Nc1nc(=O)n([C@@H]2O[C@H](CO)[C@@H](O)[C@@H]2F)cc1I	-13.2% (inactive)
C=CCOCC(O)CCl (stereo not given)	12% (inactive)
SCCSCCS	8.69% (inactive)
Cc1nc(C)nc(N2C[C@@H](C)N(c3ccnc([C@@H](C)O)n3)[C@@H](C)C2)n1	-8.48% (inactive)
FC(F)(F)/C(=N\OCC1OCCO1)c1ccc(Cl)cc1	13.8% (inactive)
COc1ccc(N=Nc2cc(C)c(N=Nc3ccc(S(=O)(=O)O)cc3)cc2OC)cc1	-2.08% (inactive)
Cc1ccccc1C	8.34% [at 78.8 µM] (inactive)

From PubChem BioAssay (Tox21)
